Data on six compounds can be found in PubChem BioAssay (Tox21).

The source made the active and inactive calls. Where a call stands in place of a potency, no number is given. The call rests on the fitted dose curve; in most records, active means well fitted curve in the direction sought with a large enough effect in the repeat runs; inconclusive means weak or mixed curves; inactive means flat fitted curve, though single readings scatter.

A short description of this test: qHTS assay to test for compound auto fluorescence at 590 nm (red) in HEK293 cells (AID 720679). The settings on record: red autofluorescence 540/590 nm; series mostly up to 46 µM. The method, boiled down:
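Red-channel autofluorescence (Ex/Em 540/590 nm; Rose Bengal sodium reference) was measured after overnight 37C, 5% CO2 exposure of attached HEK293 cells, 2,000 per well in medium with 10% dialyzed FBS.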
On the technique in general: qHTS replaces the single test concentration by a dilution series.
For the compound `CCCCCCCCCCCCOCCCN`, the Potency result is “inactive”. The value for `O=C(O)C1CCCN1` (stereo unspecified) was “inactive”. The entry for `CCCCC/C=C\C/C=C\C/C=C\CCCCC(=O)O` is “inactive”; for `O=S(=O)(O)c1cc(O)c2c(N=Nc3ccc(Nc4ccccc4)c4c(S(=O)(=O)O)cccc34)cc(S(=O)(=O)O)cc2c1` it is “inactive”; for `Nc1nc(=O)n([C@@H]2CS[C@H](CO)O2)cc1F` it is “inactive”. Consider `COc1ccc(C[C@@H](C)NC[C@H](O)c2ccc(O)c(NC=O)c2)cc1`, for which the Potency result is “inactive”.
